For 62 molecules, inhibition results are on record in PubChem BioAssay AID1347418 (Sanford-Burnham Center for Chemical Genomics, 2020).

Structures are written as SMILES. Among all 1,300 compounds or so, about 750 (58%) were called active. The list shows a part of the results. Values without a mark were called inactive.

The assay deals with Sulfhydryl oxidase 1 (Homo sapiens) (UniProt O00391). The experiment in a line: inhibition of human sulfhydryl oxidase QSOX1 – biochemical, ROS-Glo H2O2 luminescence, HTS, primary screen (AID 1347418). As to conditions: recombinant QSOX1, ROS-Glo H2O2 luminescence; at 12.5 µM; active compounds read high; active = any value above zero.
Chain of Sulfhydryl oxidase 1 (Homo sapiens) (O00391 whole entry, looked up): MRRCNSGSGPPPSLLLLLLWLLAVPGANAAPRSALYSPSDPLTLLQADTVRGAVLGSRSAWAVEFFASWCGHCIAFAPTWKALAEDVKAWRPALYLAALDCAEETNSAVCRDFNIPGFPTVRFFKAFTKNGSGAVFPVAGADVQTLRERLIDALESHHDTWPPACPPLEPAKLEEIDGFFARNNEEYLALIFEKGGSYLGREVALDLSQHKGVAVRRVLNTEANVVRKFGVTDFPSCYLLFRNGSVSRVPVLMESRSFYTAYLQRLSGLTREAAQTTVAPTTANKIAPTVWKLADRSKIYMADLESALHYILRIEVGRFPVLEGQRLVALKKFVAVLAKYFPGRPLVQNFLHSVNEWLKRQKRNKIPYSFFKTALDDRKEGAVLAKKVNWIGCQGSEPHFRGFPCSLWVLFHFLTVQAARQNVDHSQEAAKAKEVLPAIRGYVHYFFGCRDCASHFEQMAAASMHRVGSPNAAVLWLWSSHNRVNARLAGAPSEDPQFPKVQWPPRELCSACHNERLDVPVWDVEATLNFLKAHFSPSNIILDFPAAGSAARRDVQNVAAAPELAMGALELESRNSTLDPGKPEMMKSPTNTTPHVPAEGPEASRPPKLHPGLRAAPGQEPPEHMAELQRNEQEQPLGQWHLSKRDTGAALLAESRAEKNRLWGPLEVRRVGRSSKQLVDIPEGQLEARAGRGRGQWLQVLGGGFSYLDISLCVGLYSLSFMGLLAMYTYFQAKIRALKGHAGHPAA
Take `NC(N)=NCc1cccc(I)c1`: the inhibition was 3.9% (active).
Next, `CN(C)c1nc2c(Br)c(Br)c(Br)c(Br)c2[nH]1`: 7% (active); `Cc1oncc1C(=O)Nc1ccc(C(F)(F)F)cc1`: 6.7% (active); `O=C1NCN(c2ccccc2)C12CCN(CCCC(c1ccc(F)cc1)c1ccc(F)cc1)CC2`: -2.5%.
Regarding `COCCc1ccc(OCC(O)CNC(C)C)cc1` (configuration not stated), the inhibition is -2%.
Next, `OCC1O[C@H]([S-])[C@@H](O)C(O)[C@@H]1O.[Au+]` (some centres not stated): 2.4% (active); `COc1ccc(CCN(C)CCCC(C#N)(c2ccc(OC)c(OC)c2)C(C)C)cc1OC` (configuration not stated): -2.4%.
For `Nc1nc(SCc2ccc([N+](=O)[O-])cc2)c2ncn([C@@H]3O[C@H](CO)[C@H](O)C3O)c2n1` (some centres not stated), the inhibition is 4.9% (active).
In the case of `O=C(O)CCC(C(=O)O)N1C(=O)c2ccccc2C1=O` (configuration not stated) it was -1%; in that of `CCCCCCCCCCCCCCSCC(=O)O`, -7.6%; in that of `C[C@H](CS)C(=O)N1CCC[C@H]1C(=O)O`, 0.1% (active).
For the molecule `Cc1ccc(Cl)c(Nc2ccccc2C(=O)O)c1Cl`, the inhibition is 6.2% (active).
Next, `CNC(=O)[C@H]1O[C@@H](n2cnc3c(NCc4cccc(I)c4)ncnc32)C(O)[C@H]1O` (some centres not stated): -1.8%; `Nc1nc2c(ncn2[C@@H]2O[C@H](CO)[C@@H](O)[C@@H]2O)c(=O)[nH]1`: -3.6%; `O=C(O)c1cc([N+](=O)[O-])ccc1NCCCc1ccccc1`: 2.3% (active).
In the case of `CNCCNS(=O)(=O)c1cccc2cnccc12` it was -3%; in that of `CCN(CC)CCNC(=O)c1ccc(N)cc1`, -7.4%.
As for `CC(C)[C@@H]1CC[C@@H](C)C[C@@H]1P(=O)(c1ccccc1)c1ccccc1`, the inhibition was 2.9% (active).
`CC[N+](CC)(CC)CC`: the inhibition is 0.9% (active).
In the case of `CC(=O)/C=C1\C(=O)N(C)c2ccccc21` it was 7.8% (active); in that of `COc1ccc(Cc2nccc3cc(OC)c(OC)cc23)cc1OC`, 3.3% (active).
In the case of `CC1CCN(CC[C@H]2CCCN2S(=O)(=O)c2cccc(O)c2)CC1` it was -3.7%; in that of `NC/C=C/C(=O)O`, -2.4%; in that of `CC1CNCCN1S(=O)(=O)c1cccc2cnccc12` (configuration not stated), 10.4% (active).
Turning to `CCCn1cnc2c1c(=O)n(CCCCC(C)=O)c(=O)n2C`, the inhibition is 2.6% (active).
With `CCN(CC)CCn1c(=O)c(Cc2ccc(OC)cc2)nc2ccccc21`, the inhibition was 1.7% (active).
`N=C(N)c1ccccc1`: the inhibition was -3.7%.
In the case of `COc1cccc2c1[C@@H]1CN(CCCCn3c(=O)[nH]c4c(sc5ncc(-c6ccccc6)nc54)c3=O)C[C@@H]1CO2` it was -1.5%.
In the case of `CN=c1nc(-c2ccccc2)n(-c2ccccc2)s1` it was -4.5%.
In the case of `CC(C)(C)NCC(O)c1cc(O)cc(O)c1` (configuration not stated) it was -2%.
`c1ccc2c(c1)CCCC2C1=NCCN1` (configuration not stated): the inhibition was -3.7%.
In the case of `CCCCNc1c(C(=O)OCC)c(C)nc2c1cnn2CC` it was 3.5% (active); in that of `O=C(O)[C@@H]1C[C@@H](C(=O)O)N1`, -2.9%; in that of `CN1CCN(C2=Nc3ccccc3Oc3ccc(Cl)cc32)CC1`, 1.9% (active).
On to `CCCCNC(=O)NS(=O)(=O)c1ccc(C)cc1`, for which the inhibition is -6.3%.
Consider `C/C(=C\c1ccc(C(=O)O)cc1)c1ccc2c(c1)C(C)(C)CCC2(C)C`, for which the inhibition was 1.8% (active).
Next, `CCN1/C(=C/C(C)=O)Sc2ccc(OC)cc21`: 10.3% (active); `CNC(=O)[C@H]1O[C@@H](n2cnc3c(NCc4ccc(N)cc4)ncnc32)C(O)[C@H]1O` (some centres not stated): 6% (active).
As to `CC[C@H]1CN2CCc3cc(OC)c(OC)cc3[C@@H]2C[C@@H]1C[C@H]1NCCc2cc(OC)c(OC)cc21`, the inhibition was 1.7% (active).
With `OCCN1CCN(CCCN2c3ccccc3C=Cc3ccccc32)CC1`, the inhibition is 6.4% (active).
In the case of `COC(=O)[C@H]1[C@H]2C[C@@H]3c4[nH]c5cc(OC)ccc5c4CCN3C[C@H]2C[C@@H](OC(=O)c2cc(OC)c(OC)c(OC)c2)[C@@H]1OC` it was 11.6% (active).
As to `CS(=O)(=O)Nc1ccc([N+](=O)[O-])cc1Oc1ccccc1`, the inhibition is -0.8%.
Next, `NCCCNCCCCNCCCN`: -1.8%.
In the case of `CCN(CC)c1ncnc2c1ncn2[C@@H]1O[C@H](COP(=O)(O)OP(=O)(O)C(Br)(Br)P(=O)(O)O)[C@@H](O)[C@H]1O` it was -1%; in that of `CC1=C(C(=O)O)N2C(=O)[C@@H](NC(=O)C(N)C3=CCC=CC3)[C@H]2SC1` (some centres not stated), -1.3%.
Next, `O=C(O)c1cc(=O)cc(C(=O)O)[nH]1`: -2%; `Cc1scc2c1N(C(=O)CN1CCN(C)CC1)c1ccccc1NC2=O`: 1.4% (active).
In the case of `CCN1CCCC1CNC(=O)c1cc(S(N)(=O)=O)ccc1OC` (configuration not stated), the inhibition is 3.2% (active).
In the case of `N[C@H](CO)C(=O)O`, the inhibition is 1.4% (active).
In the case of `CCC1(O)CC2CN(CCc3c([nH]c4ccccc34)[C@@](C(=O)OC)(c3cc4c(cc3OC)N(C)C3[C@]45CCN4CC=C[C@@](CC)([C@@H](OC(C)=O)[C@]3(O)C(=O)OC)[C@H]45)C2)C1` (some centres not stated) it was 6.7% (active); in that of `CN(C)CCOC(=O)COc1ccc(Cl)cc1`, -2.9%.
With `N#C/C(=C\c1ccc(O)c(O)c1)C(=O)NCCc1ccccc1`, the inhibition was 28.3% (active).
Turning to `CC(=O)NCCc1c[nH]c2ccc(O)cc12`, the inhibition is 27.5% (active).
Next, `Cc1ccccc1N1C(=O)c2cc(S(N)(=O)=O)c(Cl)cc2NC1C` (configuration not stated): 0.3% (active).
In the case of `C=CCN1CCc2c(cc(O)c(O)c2Cl)C(c2ccccc2)C1` (configuration not stated) it was 31.6% (active); in that of `CNc1ncnc2c1ncn2[C@H]1C[C@H](OP(=O)(O)O)[C@@H](COP(=O)(O)O)O1`, -3.3%.
On to `CCCNCC(O)COc1ccccc1C(=O)CCc1ccccc1` (configuration not stated), for which the inhibition was -7.1%.
Next, `Cc1cn([C@H]2C=C[C@@H](CO)O2)c(=O)[nH]c1=O`: 0.2% (active).
In the case of `Cc1ccc(S(=O)(=O)NC(=O)NN2CCCCCC2)cc1`, the inhibition was 4.7% (active).
In the case of `Clc1ccc2c(c1)N=C(N1CCNCC1)c1ccccc1N2` it was 23.2% (active); in that of `NC1CONC1=O` (configuration not stated), -3.5%; in that of `CCN(CC)CCNC(=O)c1ccc(NC(C)=O)cc1`, 0.3% (active).

The inhibition is the relative decrease from the control value, in per cent.
